Compound activity as filed in PubChem BioAssay.
A selection: hits, their analogues and other compounds. The true share with any hit is near 4.6%.
tim10-1 inh: tim10-1 yeast growth inhibition; S. cerevisiae tim10-1 ts strain growth, BacTiter-Glo, 24 h; 330,000 compounds, 2.2% hits; inhibition, % at 20 µM; AID 463190;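 active = inhibition of at least 40%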;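 note: mutant grown at 25 °C; 0% = DMSO wells with yeast and 100% = wells holding no yeast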
SKKanGAS inh: SKKanGAS growth inhibition. S. pyogenes SKKanGAS, kanamycin growth, BacTiter-Glo, 6 h. inhibition, % at 7.5 µM. 300,000 compounds, 1.3% hits;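 active = mean replicate score, as percent of positive control median, at least 50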;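 note: strain carries kanamycin resistance gene driven by streptokinase promoter and grows in 40 µg/ml kanamycin; loss of luminescence reflects streptokinase promoter inhibition or plain growth inhibition; 0% = median of DMSO wells and 100% = positive control at its reference dose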
TIM10 inh: TIM10 yeast growth inhibition. S. cerevisiae TIM10 strain growth, BacTiter-Glo luminescence, 24 h. inhibition, % at 10 µM. 330,000 compounds, 1.4% hits;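 active = inhibition of 40% or more at the single tested concentration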;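 note: wild-type TIM10 isogenic control strain grown at permissive 25 °C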
PfHsp90 yeast 2: reduces growth (ATP signal) of yeast expressing P. falciparum Hsp90; inhibition, % at 9.4 µM; S. cerevisiae expressing PfHsp90, BacTiter-Glo ATP, 48 h; yeast lacking PDR1 and PDR3 efflux regulators; 310,000 compounds, 0.32% hits;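 active = every replicate shows inhibition above about 80%, whatever the replicate mean, limit read from the data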;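 note: 0% = DMSO neutral controls and 100% = 20 µM radicicol positive controls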
NLRP3 yeast inh: NALP3 inhibition in yeast | Yeast reconstituted NLRP3/ASC/caspase-1, beta-gal luminescence, 24 h | inhibition, % at 10 µM | 330,000 compounds, 0.39% hits;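 active = inhibition of 50% or more; inactive = inhibition below 50%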;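 note: plate controls were induced DMSO wells for no effect and uninduced yeast grown without galactose for full effect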
tim23-1 inh: tim23-1 yeast growth inhibition; S. cerevisiae tim23-1 growth, BacTiter-Glo luminescence, 24 h; AID 463212; 330,000 compounds, 1.3% hits; inhibition, % at 20 µM;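 active = growth inhibition of the mutant yeast at or above 50%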;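 note: temperature-sensitive mutant grown at 25 °C; plate controls were DMSO-treated mutant yeast for no effect and medium wells lacking yeast for full effect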
Active calls of the source: *.

How did O=C(Cc1ccc(Cl)cc1)Nc1cccc(S(=O)(=O)N2CCCCC2)c1 do in these assays?
tim10-1 inh: 7; TIM10 inh: -4; PfHsp90 yeast 2: -1; NLRP3 yeast inh: 16; tim23-1 inh: 11

What do the screens show for `CCOC(=O)Cc1cc(=O)n2[nH]cc(-c3cccc(Br)c3)c2n1`?
tim10-1 inh: 14; SKKanGAS inh: 71*; TIM10 inh: -6; PfHsp90 yeast 2: 6; NLRP3 yeast inh: 4; tim23-1 inh: 15

Results for COc1ccccc1OCC(=O)Nc1cc(C)ccc1NC(=O)c1ccco1 ?
tim10-1 inh: 19; SKKanGAS inh: -10; TIM10 inh: -1; PfHsp90 yeast 2: 10; NLRP3 yeast inh: 7; tim23-1 inh: 22

How did C=C(C)[C@@H]1CCC2(C(=O)O)CC[C@]3(C)[C@H](CC[C@@H]4[C@@]5(C)CCC(=O)C(C)(C)[C@@H]5CC[C@]43C)[C@@H]12 (some centres undefined) do in these assays?
tim10-1 inh: 1; SKKanGAS inh: 104*; TIM10 inh: -9; PfHsp90 yeast 2: 18; NLRP3 yeast inh: 23; tim23-1 inh: -13

What do the screens show for `Cc1ccc(S(=O)(=O)N2CCOCC2)cc1NC(=O)COC(=O)Cc1ccccc1`?
tim10-1 inh: -1; TIM10 inh: -13; PfHsp90 yeast 2: 24; NLRP3 yeast inh: 3; tim23-1 inh: -9

What do the screens show for `CCc1cc(-c2n[nH]c(C)c2-c2ccccc2Cl)c(O)cc1OC`?
tim10-1 inh: 37; SKKanGAS inh: inconclusive; TIM10 inh: 18; PfHsp90 yeast 2: -27; NLRP3 yeast inh: 13; tim23-1 inh: 45

How did c1ccc(-c2nc(-c3ccccn3)no2)cc1 do in these assays?
tim10-1 inh: -3; SKKanGAS inh: -6; TIM10 inh: 3; PfHsp90 yeast 2: 41; NLRP3 yeast inh: 12; tim23-1 inh: 19

Results for C[n+]1ccc(/C=N/Nc2nc(Cl)c(C#N)c(Cl)c2Cl)cc1 ?
tim10-1 inh: 0; SKKanGAS inh: 91*; TIM10 inh: -13; PfHsp90 yeast 2: -1; NLRP3 yeast inh: 37; tim23-1 inh: 6

How did Cc1ccc(N2C(=O)C3C4C=CC(CNC(=S)N5CCN(c6cccc(C)c6)C(C)C5)(O4)C3C2=O)cc1 (centres undefined) do in these assays?
tim10-1 inh: 0; SKKanGAS inh: -9; TIM10 inh: 10; PfHsp90 yeast 2: 105*; NLRP3 yeast inh: 24; tim23-1 inh: 8

Results for Cc1ccc(/C=C/C(=O)c2ccccc(=O)c2O)c(C)c1 ?
tim10-1 inh: 37; SKKanGAS inh: 58*; TIM10 inh: 22; PfHsp90 yeast 2: 106*; NLRP3 yeast inh: -2; tim23-1 inh: 47

Results for O=C1CCC(/C=C/c2ccccc2)=NN1Cc1ccccc1Cl ?
tim10-1 inh: -6; SKKanGAS inh: -16; TIM10 inh: -22; NLRP3 yeast inh: 28; tim23-1 inh: 34

What do the screens show for `COc1ccc(Nc2nc(Nc3ccc(OC)cc3)nc(-n3[nH]c(=O)c(C)c3C)n2)cc1`?
tim10-1 inh: 26; SKKanGAS inh: 87*; TIM10 inh: 8; NLRP3 yeast inh: 8; tim23-1 inh: 17

Results for Cc1ccc2c(CN(C)Cc3ccc(Cl)cc3Cl)cc(=O)oc2c1 ?
tim10-1 inh: 9; SKKanGAS inh: 53*; TIM10 inh: 15; PfHsp90 yeast 2: -54; NLRP3 yeast inh: 3; tim23-1 inh: 11

Results for Nc1nc(-c2ccccc2)c(N=Nc2cccc3ccccc23)s1 ?
tim10-1 inh: 15; SKKanGAS inh: 57*; TIM10 inh: 3; PfHsp90 yeast 2: -4; NLRP3 yeast inh: 37; tim23-1 inh: 29

How did COc1cc(C(=O)NCCc2ccc(S(=O)(=O)N3CCCC3)cc2)cc(OC)c1OC do in these assays?
tim10-1 inh: 3; SKKanGAS inh: -7; TIM10 inh: -3; PfHsp90 yeast 2: -1; NLRP3 yeast inh: 3; tim23-1 inh: -1

How did OCCOCCn1c(C2CCCN2c2nc(-c3ccc(F)cc3)cs2)nc2cc(C(F)(F)F)ccc21 (centres undefined) do in these assays?
tim10-1 inh: 28; SKKanGAS inh: 24; TIM10 inh: -36; PfHsp90 yeast 2: 108*; NLRP3 yeast inh: 2; tim23-1 inh: 23

How did COc1ccc(CN2C(=O)c3ccccc3C(/C=N/OCc3ccc(Cl)cc3)C2=O)cc1 (centres undefined) do in these assays?
tim10-1 inh: 19; SKKanGAS inh: 97*; TIM10 inh: 7; PfHsp90 yeast 2: -16; NLRP3 yeast inh: 20; tim23-1 inh: 33

Results for Cc1ccc(/C=N/NC(=O)CN2CCN(S(=O)(=O)c3ccc(Br)cc3)CC2)s1 ?
tim10-1 inh: 3; SKKanGAS inh: 17; TIM10 inh: 7; PfHsp90 yeast 2: -4; NLRP3 yeast inh: 10; tim23-1 inh: 38

How did COc1cccc(C(=O)Nc2ccc(-n3nncc3C(C)(C)C)cc2)c1 do in these assays?
tim10-1 inh: 34; SKKanGAS inh: -2; TIM10 inh: 22; NLRP3 yeast inh: 14; tim23-1 inh: 31

How did COc1ccc(N2CCN(S(=O)(=O)c3c(C(=O)N4CCOCC4)c(C)n(C)c3C)CC2)cc1 do in these assays?
tim10-1 inh: -9; SKKanGAS inh: 0; TIM10 inh: -3; PfHsp90 yeast 2: -40; NLRP3 yeast inh: 9; tim23-1 inh: -18

What do the screens show for `Cc1cn(-c2cc(C(=O)Nc3ccc(C)c(NC(=O)C(=O)c4c[nH]c5ccccc45)c3)cc(C(F)(F)F)c2)cn1`?
tim10-1 inh: -8; SKKanGAS inh: 68*; TIM10 inh: -11; PfHsp90 yeast 2: -5; NLRP3 yeast inh: 19; tim23-1 inh: -12

What do the screens show for `Cc1onc(-c2c(Cl)cccc2Cl)c1C(=O)NC1C(=O)N2C1SC(C)(C)C2C(=O)O` (centres undefined)?
tim10-1 inh: 11; SKKanGAS inh: 79*; TIM10 inh: 9; PfHsp90 yeast 2: 29; NLRP3 yeast inh: 2; tim23-1 inh: -7

What do the screens show for `COc1ccc(N2CCN(C(=O)Cc3csc(NC(=O)Nc4ccccc4OC)n3)CC2)cc1`?
tim10-1 inh: 3; SKKanGAS inh: 66*; TIM10 inh: 3; NLRP3 yeast inh: 13; tim23-1 inh: 9

How did CC(C)=CCc1c(O)cc2c(=O)c3ccc(O)cc3oc2c1O do in these assays?
tim10-1 inh: 18; SKKanGAS inh: 16; TIM10 inh: 30; PfHsp90 yeast 2: -22; NLRP3 yeast inh: 45; tim23-1 inh: 46

What do the screens show for `COc1ccc(CNC(=O)Cc2csc(NC(=O)Nc3ccccc3OC)n2)cc1`?
tim10-1 inh: -3; SKKanGAS inh: 55*; TIM10 inh: -2; PfHsp90 yeast 2: -8; NLRP3 yeast inh: 13; tim23-1 inh: 7

What do the screens show for `Cc1ccc(S(=O)(=O)NC(=O)C2CCCCC2)cc1`?
tim10-1 inh: -5; TIM10 inh: 9; PfHsp90 yeast 2: 5; NLRP3 yeast inh: 10; tim23-1 inh: -2

Results for CCOC(=O)c1cc(C#N)c(C)nc1N(CC)CC ?
tim10-1 inh: -12; SKKanGAS inh: -1; TIM10 inh: -17; PfHsp90 yeast 2: -9; NLRP3 yeast inh: -6; tim23-1 inh: -2

How did Cc1ccccc1NC(=O)c1ccccc1NC(=O)CCC(=O)O do in these assays?
tim10-1 inh: -3; SKKanGAS inh: 0; TIM10 inh: 3; PfHsp90 yeast 2: 8; NLRP3 yeast inh: 4; tim23-1 inh: -1
